Assays:
Test in all cases: PBM binding z-score (relative to random genomic background probes); higher = stronger binding; sequences stand for … in GC…GCGATTGACAGCGTAGAATGAAGG
[1] = tested on: FXR:RXRa (NR concentration 270 nM, RXRa partner concentration 90 nM)
How it was run: (§1)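 Each nuclear receptor dimer, without ligand, was incubated for 1 h on custom Agilent 4×180K protein-binding microarrays. Binding was detected with antibodies against each partner (one per run), and scanned fluorescence was regression-normalized. The binding z-scores are referenced to random human genomic background probes.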

[2] = tested on: LXRa:RXRa (NR concentration 270 nM, RXRa partner concentration 90 nM)
How it was run: as §1

[3] = tested on: LXRa homodimer (NR concentration 270 nM)
How it was run: as §1

[4] = tested on: LXRb:RXRa (NR concentration 270 nM, RXRa partner concentration 90 nM)
How it was run: as §1

[5] = tested on: LXRb homodimer (NR concentration 270 nM)
How it was run: as §1

[6] = tested on: PPARa:RXRa (NR concentration 270 nM, RXRa partner concentration 90 nM)
How it was run: as §1

[7] = tested on: PPARg:RXRa (NR concentration 180 nM, RXRa partner concentration 90 nM)
How it was run: as §1

[8] = tested on: PPARg:RXRa 270nM:90nM, anti-RXR (NR concentration 270 nM, RXRa partner concentration 90 nM)
How it was run: as §1

[9] = tested on: PPARg:RXRa 30nM:10nM, anti-RXR (NR concentration 30 nM, RXRa partner concentration 10 nM)
How it was run: as §1

[10] = tested on: PPARg:RXRa 90nM:30nM, anti-RXR (NR concentration 90 nM, RXRa partner concentration 30 nM)
How it was run: as §1

[11] = tested on: PPARg:RXRa DBDmut IVT, anti-RXR (DBD mutation: RXRa K156A/R161A, NR concentration 270 nM, RXRa partner concentration 90 nM)
How it was run: as §1

[12] = tested on: PPARg:RXRa IVT, anti-PPARg (NR concentration 270 nM, RXRa partner concentration 90 nM)
How it was run: as §1

[13] = tested on: PPARg DBDmut:RXRa IVT, anti-PPARg (DBD mutation: PPARg1 K132A/R137A, NR concentration 270 nM, RXRa partner concentration 90 nM)
How it was run: as §1

[14] = tested on: PPARg DBDmut IVT, anti-PPARg (DBD mutation: PPARg1 K132A/R137A, NR concentration 270 nM)
How it was run: as §1

[15] = tested on: PPARg homodimer (NR concentration 180 nM)
How it was run: as §1

[16] = tested on: PXR:RXRa (NR concentration 270 nM, RXRa partner concentration 90 nM)
How it was run: as §1

[17] = tested on: PXR homodimer (NR concentration 270 nM)
How it was run: as §1

[18] = tested on: RARa:RXR (NR concentration 270 nM, RXRa partner concentration 90 nM)
How it was run: as §1

[19] = tested on: RARa homodimer (NR concentration 270 nM)
How it was run: as §1

[20] = tested on: RARb:RXRa (NR concentration 270 nM, RXRa partner concentration 90 nM)
How it was run: as §1

Sequence	PBM binding z-score [1]	PBM binding z-score [2]	PBM binding z-score [3]	PBM binding z-score [4]	PBM binding z-score [5]	PBM binding z-score [6]	PBM binding z-score [7]	PBM binding z-score [8]	PBM binding z-score [9]	PBM binding z-score [10]	PBM binding z-score [11]	PBM binding z-score [12]	PBM binding z-score [13]	PBM binding z-score [14]	PBM binding z-score [15]	PBM binding z-score [16]	PBM binding z-score [17]	PBM binding z-score [18]	PBM binding z-score [19]	PBM binding z-score [20]
AGTCAAAGTTCAGGACGAGGTAACCTAAAGCACG	4.17	3.71	1.24	1.96	0.245	3.49	4.24	4.79	2.04	3.75	-0.128	2.2	0.0369	0.548	2.47	2.74	1.53	2.96	0.958	4.23
ATCTGTAGGTTAAGGGTCATTCAGGTTGGTTCGC	5.22	5.26	3.63	4.56	1.72	5.72	9.93	9.03	9.65	10.6	3.99	5.75	1.73	1.69	3.99	5.59	3.35	6.53	2.88	3.77
CGAACTAGGTCATCCAGGACATTGAATACATTGA	4.43	2.87	1.02	2.52	0.159	5.11	7.97	6.57	4.02	5.68	8.08	8.47	4.18	1.44	2.2	2.71	3.75	2.82	1.01	3.92
TTACCAAGGTGAAAGATCGTTGATGCACGCCTTG	0.552	0.392	-0.574	0.286	-0.696	2.36	2.97	3.92	2.25	3.77	1.56	2.99	0.596	0.116	0.393	0.0637	-0.296	0.393	-0.301	1.23
TCTTGTAGATCAACAGGAGGTTAAGAACGATCGA	0.185	0.857	0.191	0.748	-0.245	1.36	0.136	1.3	2.75	1.81	1.71	0.594	0.843	0.593	0.264	0.722	-0.175	0.889	0.0224	0.446
CGTCCAAGGTCAAGGTCAGTTAAAGAGACTCGAA	7.98	6.08	1.79	4.95	1.26	6.11	6.45	6.18	2.97	5.03	3.64	4.64	0.996	0.327	3.84	5.2	1.12	5.74	1.83	5.81
CGTACTGGGCCATTCAGAGGTCATTGATCATATG	3.16	4.58	6.56	3.9	0.57	3.88	2.45	3.25	0.848	2.44	5.14	4.46	0.379	0.367	2.72	4.91	2.51	4.76	1.17	3.18
CCTAGTTGTTCAAGGTCACACACGCTATAGGTAC	4.9	4.93	4.85	4.17	1.95	4.26	2.64	3.12	1.55	2.55	1.86	2.8	2.46	1.22	4.99	4.73	3.83	5	4.94	4.12
GCTGCTAAGTCAACTGATGGTCAGCTAAAGCTCG	-0.765	-0.562	-0.539	-0.754	-1.04	-0.555	-0.342	-0.538	-0.793	-0.507	-0.284	-0.667	-2.15	-1.17	-0.917	-0.575	-1.21	-0.177	-1.24	0.174
CGTCCACGGTCAAAGGTCAGTGAAGAGATGACGG	5.45	4.83	1.87	3.7	-0.0177	5.49	7.71	7.46	5.82	7.93	1.1	3.94	-0.461	-0.195	6.23	4.9	0.288	7.25	2.09	5.01
GCTTACGGGTCAAAGGTTATAGCTTGAATAGAAT	6.94	5.6	0.366	5.39	0.468	6.66	11.3	9.06	8.76	10.9	4.25	5.72	1.28	1.02	1.88	5.86	0.119	7.89	0.811	4.34
CCTTACGGGTCACTGACAGGTTATAGGATTTGGA	4.95	4.33	0.341	3.36	-0.182	5.09	4.36	4.46	1.48	3.55	3.61	3.81	0.353	-0.0191	2.26	3.57	0.377	4.38	0.591	4.08
GCTAGTTGGTCAGTAAAAGGTCACACATCGGTCG	3.3	4.12	4.59	4.13	0.936	4.23	2.71	4.56	2.08	3.74	1.75	2.98	0.0513	0.435	4.49	4.7	1.49	5.23	2.58	4.26
TAGCCTAGGTCAGGGGCCAGTATACCACGCGAAC	1.76	1.34	-0.415	1.88	-0.376	2.61	2.83	2.96	0.91	2.43	0.374	2.32	0.429	0.131	0.542	0.506	-0.579	1.42	-0.0424	3.22
CGAACGGGGGCATGAGTTGATAGCAAATGCCGAT	3.26	2.81	0.42	4.42	6.73	3.99	2.63	4.68	2.82	3.84	3.7	5.31	8.66	10	2.78	3.06	1.34	2.78	0.977	2.79
CGTCCAAGGCCAGAGAGGTCAGTGAATGCCGAGT	1.34	1.44	0.491	1.74	-0.859	2.28	0.0517	0.653	-0.871	-0.148	0.239	0.381	-0.198	-1.31	0.821	3.1	3.64	2.39	-0.0907	3.41
CCTGCTAGGTCATGGTCAGCTATTCTACAGTATG	3.41	2.49	0.199	1.79	-0.409	3.28	2.34	2.63	0.534	1.64	4.23	3.4	-0.449	-0.223	2.13	1.28	-0.498	2.3	-0.317	3.95
AATAGCAGGCCAAGTTTGGGTCACTCAAACAAAG	0.16	0.399	-0.166	0.913	-0.947	1.72	0.314	0.478	-0.511	0.171	1.2	1.95	-0.692	-0.417	0.551	1.05	-0.42	1.79	-0.848	1.98
CAAACTAGGTCAGCGGAAGGTCAAAGTCCGCATG	4.7	5.1	3.95	4.3	0.622	5.61	7.65	6.54	4.12	6.37	7.81	8.08	3.33	1.19	5.64	5.42	1.11	6.59	1.75	4.89
TGAATGAGGTTCTAAGATCAGGGAACGTTGCAAA	-0.725	-0.693	-0.989	-0.763	-0.398	-0.344	-0.0951	-0.03	-0.103	0.161	-0.614	0.0916	-0.614	-0.528	-0.83	-0.331	-0.563	-0.599	-0.564	-0.67
CCTCGGAGGACAACAGGAGGTCAGAGATGCCAGA	1.06	1.85	2.02	1.36	-0.479	2.08	0.895	0.272	-0.499	-0.289	-0.0162	0.314	-0.377	-1.49	1.1	2.04	0.508	2.05	0.885	2.8
CCTACTGGGCCATTCAGAGGTCATTAATCATATG	2.24	3.76	5.48	3.81	0.468	3.74	1.99	2.79	0.44	2.02	4.22	4.37	0.0729	0.0343	2.11	4.17	2.46	3.83	0.0599	2.88
TCATACAGGTAAATGCTAGGTGAAAGTCCGATCT	0.695	0.892	0.122	0.729	0.432	1.07	0.609	2.04	3.75	2.83	2.68	1.46	0.656	0.391	0.443	0.585	0.0342	0.804	0.732	0.542
TCTCGGAGGACACGAACGGTCAGAGCTCGACATC	0.632	0.398	0.0467	-0.277	-0.841	0.0396	0.0784	0.624	1.74	0.89	1.13	-0.161	-0.337	-0.995	-0.693	-0.215	-0.654	-0.0917	-0.739	2.1
TAGCCTAGGCCATTGGGCCAGTATAGTACGCATC	-0.681	-0.881	-0.612	-0.883	-1.27	-1.09	0.237	-0.512	-0.597	-0.438	-0.378	0.553	-1.56	-0.875	-1.33	-0.947	-0.712	-0.936	-0.489	0.356
GCGACTGGGGCAAAGCAGGTTACCGTAAGGTTGG	-0.0896	0.23	-0.658	0.135	-1.45	1.51	0.866	1.45	-0.363	0.645	4.2	3.74	-0.21	-0.572	0.239	0.503	-0.648	1.73	-1.1	0.922
GCTTACGGGTCAAAGCTTATAGCATGAATAGAAT	6.25	3.79	-0.13	3.78	0.156	5.7	4.76	5.32	2.66	4.08	4.24	3.92	0.68	0.139	1.56	2.98	-0.218	4.44	-0.0595	3.83
ATCTCTAGGTAAAGACAGTTCAGTGAATGCAAAT	0.377	2.43	0.934	0.745	0.542	0.628	0.336	0.491	0.147	0.518	2.12	1.73	0.488	0.666	0.86	1.61	1	0.704	1.05	0.625
ATATGTAGGTTATCGGGACATTCAGTTTGCGCAT	0.568	0.813	0.715	0.858	0.692	3.3	5.05	4.45	2.25	3.45	7.42	6.98	2.35	2.08	2.64	0.647	1.45	0.532	1.55	1.06

— the supplement of paper PMC6555819
